HepG2 tox: counter-screen for TGF-b inhibitors: cytotoxicity in HepG2 cells. HepG2 CAGA-GFP viability, ATP luminescence, 18 h. Potency, µM (doses to about 46.1 µM), inactives show at the top dose activity change, negative = cytotoxicity, hits mostly cytotoxic. 0.76% of 410,000 active
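HepG2 CAGA-GFP cells (1000/well, DMEM with 1% FBS) received compound, then TGF-beta at 500 pg/mL final, and were incubated 18 hours at 37 degrees C. Viability was read by CellTiter-Glo luminescence. Media-only wells were set as complete cell-killing and DMSO as no toxicity.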
S2 tox: cell viability loss in ATXN counter-screen; 0.49% of 400,000 active; S2 cells (HEK-293 line with an ATXN2-luciferase reporter) viability, CellTiter-Fluor protease fluorescence, 24 h; Potency, µM (doses to about 56.7 µM), most hits filed as cytotoxic; note: nearly all actives have a fitted effect of over 40% in size
ATXN2 expr inh: reduces ATXN2 reporter expression in HEK-293 cells; HEK-293 ATXN2-luciferase reporter, luminescence, 24 h; Potency, µM (highest dose often 57 µM), inactives show top-dose activity change, negative = inhibition, most hits filed as inhibitors; 0.72% of 360,000 active; note: % is set by controls: 0 for no effect and ±100 for the full control effect; nearly all actives have a fitted effect of over 55% in size
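ATXN2-luciferase reporter cells (luciferase flanked by upstream and downstream ATXN2 gene portions) were treated 24 h at 37 °C with compounds at up to 57 uM. SteadyGlo luminescence gave expression; GF-AFC fluorescence gave viability.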
TDP1 cell CPT: DT40-hTDP1 cell growth loss with CPT | chicken DT40 Tdp1-/-;hTDP1 cells + 20 nM CPT, ATP luminescence, 48 h | Potency, µM (titrated, usually from 46.2 µM), inactives show top-dose activity change, negative = growth inhibition, actives largely listed as inhibitors | 12% of 420,000 active; note: % is set by controls: 0 for no effect and ±100 for the full control effect; nearly all actives have a fitted effect of over 55% in size
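Cell growth measured by CellTiter-Glo luminescence after a minimum 48 h, 37 C compound exposure with 20 nM CPT in Tdp1-knockout DT40 cells stably expressing hTDP1, seeded 400/well; qHTS titration format.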
TGFb inhibitor: TGF-b pathway inhibition; HepG2 CAGA-GFP TGF-b/SMAD3 reporter, GFP fluorescence, 18 h; TGF-beta stimulated, 500 pg/mL final; Potency, µM (top dose mostly 46.1 µM), without a hit: at the highest dose activity, negative = inhibition, hits mostly inhibitors; 1.2% of 410,000 active; note: % is set by controls: 0 for no effect and ±100 for the full control effect; nearly all actives have a fitted effect of over 65% in size
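Smad-responsive CAGA-GFP expression was quantified in HEPG2 cells exposed to compounds and 500 pg/mL final TGF-beta for 18 h at 37 degrees C; unstimulated wells defined full inhibition.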
TDP1 cell noCPT: qHTS for Inhibitors of human tyrosyl-DNA phosphodiesterase 1 (TDP1): qHTS in cells in absence of CPT | DT40 Tdp1-/- hTDP1 cells, no CPT, ATP luminescence, 48 h | Potency, µM (top dose mostly 46.2 µM), without a hit: top-dose activity change, negative = growth inhibition, hits mostly inhibitors | 15% of 420,000 active; note: % is set by controls: 0 for no effect and ±100 for the full control effect; nearly all actives have a fitted effect of over 55% in size
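Compound effects on proliferation are scored in DT40 Tdp1-/-;hTDP1 cells in the absence of CPT. ATP levels (CellTiter-Glo luminescence) are recorded after a ≥48 hr, 37 °C incubation.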
* hit, by the source's call; i = inactive; ? = inconclusive; / = not tested or not shown. This is a sample that favours compounds with a hit; in the whole collection about 17% have one here. Calls come from the whole dose curve; as a rule, active = well fitted curve in the direction sought with a large enough effect; inconclusive = small, poorly fitted or top-dose-only effect, or another doubt; inactive = no such curve, though single readings can be large; an effect the other way counts as inactive or inconclusive. Potency is the fitted concentration of half-maximal effect.

SMILES | HepG2 tox | S2 tox | ATXN2 expr inh | TDP1 cell CPT | TGFb inhibitor | TDP1 cell noCPT
O=C1CCC(=O)N1CCSC(=S)N1CCOCC1 | -35% | i | 38% | -1% | 0% | -18%
c1ccc(Nc2scc(-c3ccccc3)[n+]2Cc2ccco2)cc1 | -26% | / | / | 16µM* | ? | 23µM*
COc1cccc(-c2cnc(C(O)c3cc(C)ccc3C)[nH]2)c1 (stereo unspecified) | 7% | i | 8% | ? | 20% | -28%
Cc1ccc(Cn2cccc2C2=NC(C)(C)CO2)cc1 | 3% | i | 8% | 2% | -2% | 0%
O=C(Nc1ncn[nH]1)c1cccc(S(=O)(=O)N2CCOCC2)c1 | 0% | / | -11% | 10% | -9% | -1%
O=C(Cn1cc(COc2c(F)c(F)cc(F)c2F)nn1)c1ccc(O)cc1 | 5% | i | 4% | -13% | -11% | -4%
COc1ccc(C)cc1NC(=O)c1cc(S(=O)(=O)NCCC2=CCCCC2)ccc1F | 1% | i | -11% | 21µM* | -15% | ?
O=C(Cc1cccs1)Nc1nc(-c2cccnc2)cs1 | -12% | i | / | 16µM* | 3% | 8.2µM*
COc1cccc(-c2cc(C(F)(F)F)n3nc(C)c(-c4ccccc4)c3n2)c1 | -20% | i | 2% | -6% | 10% | -22%
CSc1ccc(/C=C/C(=O)c2ccc(NC(=O)C(C)C)cc2)cc1 | 14µM* | i | -13% | ? | -13% | ?
CC(=O)Nc1ccc(NC(=O)c2c(C)nn(Cc3ccccc3)c2Cl)cc1 | -5% | i | 24% | 13µM* | 0% | 1.2µM*
Cc1ccc2c(C)ccnc2c1 | -18% | / | / | 10µM* | ? | 7.1µM*
CC1=CC(=O)C(Sc2ccc(C)cc2)=CC1=O | -94% | / | / | 1.8µM* | ? | 1.6µM*
COC(=O)c1ccc2nc(-c3ccccc3)c(Cc3ccc(C)cc3)n2c1 | / | i | 40% | ? | / | ?
CCCCCCNS(=O)(=O)c1ccc(NC(=O)C2CCCO2)cc1 (stereo unspecified) | -19% | i | 1% | 9.2µM* | ? | 10µM*
COc1ccc(Cc2[nH]n3c(=O)cc(C(C)C)nc3c2-c2ccccc2)cc1 | 11µM* | ? | 22µM* | 18µM* | ? | 7.3µM*
COC1CCCN(C(=O)c2ccc3nc(Cc4cccc(Cl)c4)oc3c2)C1 (stereo unspecified) | -3% | i | 24% | -2% | -20% | ?
Cc1ccc(NC(=O)COC(=O)/C(=C/c2cccs2)c2cccs2)cc1S(=O)(=O)N(C)C | -8% | i | -3% | 16µM* | ? | 15µM*
CN(C1CCCCC1)S(=O)(=O)c1ccc(F)c(C(=O)Nc2ccc(C(F)(F)F)cc2)c1 | -16% | ? | 0% | 23µM* | ? | 21µM*
CC(=O)NCCC(=O)N1CCCC(N2CCN(c3cccc(Cl)c3)CC2)C1 (stereo unspecified) | -20% | i | 31% | -4% | -10% | 0%
c1ccc(CCNc2nc(-c3ccccn3)nc3ccccc23)cc1 | -11% | ? | ? | 3.3µM* | ? | 2.9µM*
CC(C)CCN(C(=S)NC(=O)C1CCCCC1)c1c(N)n(Cc2ccccc2)c(=O)[nH]c1=O | -8% | i | -11% | ? | -6% | ?
CC[C@]1(c2ccccc2)NC(=O)N(C)C1=O | / | i | / | / | / | /

Compound activity: PubChem BioAssay, National Center for Advancing Translational Sciences (NCATS)
